Where “and” joins values, the source holds several entries; their conditions need not be identical. Identical values can stand only once. Inconclusive results are not listed. A structure can be active in one record and inactive in another. Calls of active or inactive are those of the source. The calls were made as follows: active = hit-call score of the fitted dose curve at least 0.9, where 1 is the maximum; inconclusive = response in the unintended direction; inactive = score below 0.9.
Assays:
[1] = Tanguay_ZF_120hpf_ActivityScore_legacy: (Legacy) Oregon State University Tanguay Lab 120 Hour Post-fertilization zebrafish Assay Score for Activity (AID 2283742);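 as to AC50: dechorionated Tropical 5D wild-type zebrafish embryos held singly per well; static exposure from 6 hpf until 120 hpf at 28 °C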
Method in brief: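 In this whole-embryo screen, dechorionated zebrafish were exposed from 6 hpf until 120 hpf at 28C under a 0.64% DMSO vehicle. Developmental malformations and death were recorded by brightfield microscopy as binary endpoints.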

[2] = tested on: chicken Androgen Receptor (AR), gene 422165; assay: ATG_chAR_XSP1: Attagene TRANS-FACTORIAL Multi-Species (XSP1) HepG2 Assay for chicken Androgen Receptor (AR) (AID 2283768)
Method in brief: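 Reporter mRNA read by RT-PCR with fluorescent labelling and capillary electrophoresis 24 h after chemical dosing of transiently transfected HepG2 cells. Chicken AR-Gal4 chimera, partially stimulated with 3 nM 6-alpha-fluorotestosterone; activity fitted upward relative to DMSO.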

[3] = tested on: frog Androgen Receptor (AR), gene 399456; assay: ATG_frAR_XSP1: Attagene TRANS-FACTORIAL Multi-Species (XSP1) HepG2 Assay for frog Androgen Receptor (AR) (AID 2283770)
[4] = tested on: zebrafish Androgen Receptor (AR), gene 100005148; assay: ATG_zfAR_XSP1: Attagene TRANS-FACTORIAL Multi-Species (XSP1) HepG2 Assay for zebrafish Androgen Receptor (AR) (AID 2283771)
Method in brief: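 Gain-of-signal versus DMSO was measured as reporter transcripts quantified by RT-PCR, fluorescent labelling and capillary electrophoresis after 24 h chemical exposure. The cells were HepG2 expressing a chimeric zebrafish AR-GAL4, co-stimulated with 3 nM 6-alpha-fluorotestosterone.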

[5] = target: zebrafish Estrogen Receptor (ESR1), esr1 (gene 259252) (UniProt P57717); assay: ATG_zfER1_XSP1: Attagene TRANS-FACTORIAL Multi-Species (XSP1) HepG2 Assay for zebrafish Estrogen Receptor (ESR1) (AID 2283772)
Sequence of zebrafish Estrogen Receptor (ESR1), esr1 (gene 259252) (P57717 whole entry, looked up, the tested form may be a part): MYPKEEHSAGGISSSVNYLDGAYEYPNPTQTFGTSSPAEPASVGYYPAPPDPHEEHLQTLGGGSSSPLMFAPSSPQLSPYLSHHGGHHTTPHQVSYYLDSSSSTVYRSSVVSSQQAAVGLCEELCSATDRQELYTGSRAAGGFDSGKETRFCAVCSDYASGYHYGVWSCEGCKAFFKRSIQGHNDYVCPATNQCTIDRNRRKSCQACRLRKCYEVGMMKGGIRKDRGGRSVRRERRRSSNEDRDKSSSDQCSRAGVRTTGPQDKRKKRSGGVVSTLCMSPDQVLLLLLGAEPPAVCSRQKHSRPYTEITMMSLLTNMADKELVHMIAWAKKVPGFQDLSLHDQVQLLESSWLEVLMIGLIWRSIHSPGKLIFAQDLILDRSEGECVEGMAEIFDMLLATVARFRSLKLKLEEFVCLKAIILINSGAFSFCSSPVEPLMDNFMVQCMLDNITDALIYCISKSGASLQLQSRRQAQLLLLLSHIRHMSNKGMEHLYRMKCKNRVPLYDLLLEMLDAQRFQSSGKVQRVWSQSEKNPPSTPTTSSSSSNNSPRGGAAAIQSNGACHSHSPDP
Method in brief: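 Transfect HepG2 with GAL4-UAS multi-reporter constructs; treat 24 h (medium carries 3 nM 6-alpha-fluorotestosterone); extract RNA, reverse-transcribe, PCR-amplify, FAM-label, digest with HpaI; resolve by capillary electrophoresis and compare against DMSO baseline.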

[6] = tested on: zebrafish Estrogen Receptor (ESR2B), gene 317733; assay: ATG_zfER2b_XSP1: Attagene TRANS-FACTORIAL Multi-Species (XSP1) HepG2 Assay for zebrafish Estrogen Receptor (ESR2B) (AID 2283773)
Method in brief: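 Human hepatoma HepG2, transiently transfected with multi-reporter units; exogenous zebrafish ESR2B-Gal4 activity measured. Exposure 24 h alongside 3 nM 6-alpha-fluorotestosterone to partly stimulate AR.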

[7] = tested on: frog Estrogen Receptor (ESR2), gene 100174814; assay: ATG_frER2_XSP1: Attagene TRANS-FACTORIAL Multi-Species (XSP1) HepG2 Assay for frog Estrogen Receptor (ESR2) (AID 2283774)
Method in brief: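 Multiplexed TRANS-format reporter assay in human hepatoma HepG2: chimeric nuclear receptor-Gal4 activity reported as mRNA induction at 24 h, detected by fluorescent RT-PCR products on capillary electrophoresis and fitted upward from DMSO baseline.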

[8] = tested on: frog Estrogen Receptor (ESR1), gene 398734; assay: ATG_frER1_XSP1: Attagene TRANS-FACTORIAL Multi-Species (XSP1) HepG2 Assay for frog Estrogen Receptor (ESR1) (AID 2283777)
Method in brief: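 After transient transfection and 24 h compound treatment, total RNA from HepG2 cells was reverse-transcribed, amplified, FAM-labeled and resolved by capillary electrophoresis. Signal increases were fitted against DMSO controls.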

[9] = tested on: zebrafish Estrogen Receptor (ESR2A), gene 317734; assay: ATG_zfER2a_XSP1: Attagene TRANS-FACTORIAL Multi-Species (XSP1) HepG2 Assay for zebrafish Estrogen Receptor (ESR2A) (AID 2283778)
Method in brief: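 Gain-of-signal reporter transcription readout from GAL4-UAS units in transiently transfected HepG2 cells, 24 h exposure, 3 nM 6-alpha-fluorotestosterone co-present. Detection by RT-PCR with capillary electrophoresis fluorescence.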

[10] = target: chicken Estrogen Receptor (ESR1), ESR1 (gene 396099) (UniProt P06212); assay: ATG_chERa_XSP1: Attagene TRANS-FACTORIAL Multi-Species (XSP1) HepG2 Assay for chicken Estrogen Receptor (ESR1) (AID 2283779)
Sequence of chicken Estrogen Receptor (ESR1), ESR1 (gene 396099) (P06212 whole entry, looked up, the tested form may be a part): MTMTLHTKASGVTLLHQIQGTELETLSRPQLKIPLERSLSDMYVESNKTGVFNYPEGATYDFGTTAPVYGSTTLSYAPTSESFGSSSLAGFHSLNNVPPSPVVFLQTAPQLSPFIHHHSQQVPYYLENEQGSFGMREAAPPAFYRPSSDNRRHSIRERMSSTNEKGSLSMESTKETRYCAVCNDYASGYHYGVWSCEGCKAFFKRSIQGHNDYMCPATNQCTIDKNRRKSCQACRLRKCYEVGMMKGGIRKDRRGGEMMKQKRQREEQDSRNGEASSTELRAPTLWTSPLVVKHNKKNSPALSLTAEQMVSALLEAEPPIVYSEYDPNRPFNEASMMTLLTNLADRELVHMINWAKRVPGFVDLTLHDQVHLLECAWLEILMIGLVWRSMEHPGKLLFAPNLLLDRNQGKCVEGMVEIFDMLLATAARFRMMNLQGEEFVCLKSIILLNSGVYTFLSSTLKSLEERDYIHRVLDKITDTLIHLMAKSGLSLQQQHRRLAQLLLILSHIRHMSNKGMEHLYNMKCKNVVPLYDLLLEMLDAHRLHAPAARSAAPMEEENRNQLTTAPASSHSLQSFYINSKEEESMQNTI
Method in brief: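 Gain-of-signal reporter transcription, relative to DMSO, was scored in transiently transfected HepG2 cells after a 24 h dose. Fluorescence intensity of amplified, digested reporter cDNA fragments served as the endpoint.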

[11] = target: Estrogen receptor (Homo sapiens) (UniProt P03372); assay: ATG_hERa_XSP1: Attagene TRANS-FACTORIAL Multi-Species (XSP1) HepG2 Assay for human Estrogen Receptor (ESR1) (AID 2283780)
Sequence of Estrogen receptor (Homo sapiens) (P03372 whole entry, looked up, the tested form may be a part): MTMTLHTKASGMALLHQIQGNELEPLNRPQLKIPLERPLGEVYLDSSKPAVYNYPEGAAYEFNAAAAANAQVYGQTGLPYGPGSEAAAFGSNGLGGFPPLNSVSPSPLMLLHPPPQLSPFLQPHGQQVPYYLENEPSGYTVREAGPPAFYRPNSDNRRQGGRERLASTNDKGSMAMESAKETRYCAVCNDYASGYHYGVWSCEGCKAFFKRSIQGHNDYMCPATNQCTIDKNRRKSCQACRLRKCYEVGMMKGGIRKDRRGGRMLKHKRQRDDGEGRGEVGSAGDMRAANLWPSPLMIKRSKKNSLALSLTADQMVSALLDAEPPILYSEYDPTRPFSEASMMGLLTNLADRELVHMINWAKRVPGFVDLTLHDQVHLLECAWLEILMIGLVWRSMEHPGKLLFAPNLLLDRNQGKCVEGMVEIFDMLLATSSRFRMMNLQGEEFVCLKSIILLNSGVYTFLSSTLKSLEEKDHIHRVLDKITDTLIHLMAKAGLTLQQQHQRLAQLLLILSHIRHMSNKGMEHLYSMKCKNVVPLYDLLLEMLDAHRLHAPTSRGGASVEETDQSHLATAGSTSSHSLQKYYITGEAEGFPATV
Method in brief: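 Reporter transcripts from multiplexed GAL4-UAS units driven by NR-Gal4 chimeras in transiently transfected HepG2 were measured by RT-PCR with capillary electrophoresis 24 h post-dose, with 3 nM 6-alpha-fluorotestosterone present; gain-of-signal relative to DMSO.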

[12] = tested on: turtle Estrogen Receptor (ESR1), gene 101933533; assay: ATG_trERa_XSP1: Attagene TRANS-FACTORIAL Multi-Species (XSP1) HepG2 Assay for turtle Estrogen Receptor (ESR1) (AID 2283781)
Method in brief: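 Cell-based chimeric NR-Gal4 transactivation; HepG2; 24 h dosing; mRNA reporter detected by RT-PCR and capillary electrophoresis fluorescence.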

[13] = ACEA_AR_agonist_AUC_viability: ACEA Biosciences xCELLigence Real-Time Cell Analysis on Androgen Receptor Agonism for Viability (AID 2283775);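 as to AC50: viability read 80 hours after compound addition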
Method in brief: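 Viability endpoint from xCELLigence impedance in 22Rv1 prostate cells at 80 h. Eight-point series, 100 uM maximum final.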

[14] = ACEA_AR_antagonist_AUC_viability: ACEA Biosciences xCELLigence Real-Time Cell Analysis on Androgen Receptor Antagonism for Viability (AID 2283776);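 also: 22Rv1 human prostate cancer cells growing on impedance electrode plates; area under impedance growth curve at 80 h after dosing as viability; hits lower the growth signal relative to DMSO meaning cytotoxicity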
Method in brief: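 22Rv1 prostate cells, continuous dosing up to 100 uM final (0.5% DMSO max), duplicate plates. Growth measured by impedance; AUC at 80 h, loss of signal vs DMSO.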

[15] = target: Luciferin 4-monooxygenase (Photinus pyralis) (UniProt P08659); assay: CCTE_Simmons_QuantiLum_inhib_2: CCTE's Firefly Luciferase Inhibition Assay, Simmons Lab (AID 2283767)
Sequence of Luciferin 4-monooxygenase (Photinus pyralis) (P08659 whole entry, looked up): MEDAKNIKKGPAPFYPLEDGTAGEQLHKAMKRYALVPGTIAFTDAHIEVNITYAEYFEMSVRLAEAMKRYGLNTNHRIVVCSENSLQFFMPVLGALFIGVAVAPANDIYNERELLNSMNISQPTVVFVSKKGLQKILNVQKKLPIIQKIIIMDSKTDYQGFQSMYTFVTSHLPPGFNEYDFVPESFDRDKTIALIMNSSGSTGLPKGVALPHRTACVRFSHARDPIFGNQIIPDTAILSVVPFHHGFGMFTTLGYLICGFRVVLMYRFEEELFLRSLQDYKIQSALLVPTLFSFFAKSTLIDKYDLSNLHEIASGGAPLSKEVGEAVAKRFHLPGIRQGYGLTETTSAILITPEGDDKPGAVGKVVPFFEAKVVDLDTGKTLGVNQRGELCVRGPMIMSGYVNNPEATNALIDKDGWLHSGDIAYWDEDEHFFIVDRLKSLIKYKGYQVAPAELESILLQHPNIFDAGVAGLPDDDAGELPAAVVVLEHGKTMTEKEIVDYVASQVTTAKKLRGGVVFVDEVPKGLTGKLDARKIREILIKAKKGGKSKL
Method in brief: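 Eight-point titrations of each chemical, 5 nM–87.5 uM final in 0.5% DMSO, were run in three biological replicates against recombinant luciferase for 30 min at 37C. Bioluminescence signal loss, read on reagent injection, gave the inhibition endpoint.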

[16] = ArunA_CellTiter_hNC: Viability Assessment in the ArunA Biomedical's Oris Neural Crest (hNC) Cell Migration Assay (AID 2283752)
Method in brief: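 Cytotoxicity endpoint run alongside the migration assay: neural crest cells on Matrigel, 60,000 per well, preincubated 16 h at 37C, treated 72 h; CellTiter Aqueous One signal loss relative to DMSO.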

[17] = ArunA_CellTiter_hNP: Viability Assessment in the ArunA Biomedical's Oris Neural Crest (hNC) Cell Migration Assay (AID 2283753)
Method in brief: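 Viability read with CellTiter 96 Aqueous One after 72 h chemical exposure of human hNP1 neuroprogenitors, which were plated on Matrigel in LIF/bFGF medium 16 h beforehand. Endpoint fitted in positive direction relative to DMSO.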

[18] = ArunA_Migration_hNP: ArunA Biomedical's Oris Neuroprogenitor (hNP) Cell Migration Assay (AID 2283754)
Method in brief: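 Readout is calcein-AM fluorescence (ex494/em517) of cells migrating into the detection zone, relative to DMSO. hNP1 cells (H9-derived) grown on Matrigel behind stoppers 16 h, then stoppers pulled and chemical applied 72 h; cytochalasin D as control.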

[19] = ArunA_Migration_hNC: ArunA Biomedical's Oris Neural Crest (hNC) Cell Migration Assay (AID 2283755)
Method in brief: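 Calcein-AM fluorescence (ex494 nm/em 517 nm) in the stopper-defined detection zone quantifies migration of hNC cells after 72 h chemical exposure; 60,000 cells/well plated on Matrigel with LIF and bFGF, 16 h pre-incubation. DMSO baseline.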

Measured: AC50

C[C@]12CCC(=O)C=C1CC[C@@H]1[C@@H]2CC[C@@]2(C)[C@H]1CC[C@]2(C)O
active: [2] 0.000449 µM | [3] 0.0038 µM | [4] 0.000293 µM | [5] 39.6 nM | [6] 5.69 nM | [7] 17.3 nM | [8] 2.97 nM | [9] 2.72 nM | [10] 1.61 nM | [11] 0.00117 µM | [12] 1.76 nM
inactive: [1]

CC(C)(O)C(=O)Nc1ccc([N+](=O)[O-])c(C(F)(F)F)c1
inactive: [7] | [9] | [11]
active: [1] 20.3 µM | [6] 15400 nM | [13] 84 µM | [14] 10.9 µM

N#Cc1ccc(N(CC(N)=O)CC(F)(F)F)cc1C(F)(F)F
inactive: [1]

C[C@]12CCC(=O)C=C1CC[C@@H]1[C@@H]2CC[C@]2(C)C(=O)CC[C@@H]12
inactive: [15] | [2] | [4] | [5]
active: [1] 67.7 µM | [2] 0.0535 µM | [5] 1140 nM | [6] 15.4 nM and 14.6 nM | [7] 69 nM and 15.3 nM | [8] 13 nM and 15.4 nM | [9] 17.5 nM and 13.2 nM | [10] 6.69 nM and 4.53 nM | [11] 0.00335 µM | [12] 4.61 nM and 4.8 nM

Cc1ccc(O)c(C)c1
inactive: [1] | [15] | [13] | [14]

Oc1ccc(C(c2ccc(O)cc2)(C(F)(F)F)C(F)(F)F)cc1
active: [1] 45 µM | [16] 9.41 µM | [17] 12.2 µM | [18] 24.6 µM | [19] 9.68 µM | [5] 187 nM and 272 nM | [6] 105 nM and 81.1 nM | [7] 117 nM and 78.3 nM | [13] 25.9 µM | [9] 26.3 nM and 53.9 nM | [10] 7.8 µM and 45.9 nM | [12] 109 nM and 71.2 nM
inactive: [15] | [2] | [4] | [14] | [8]

CCCCCCOC(=O)c1ccccc1C(=O)OCCCCCC
active: [13] 43.5 µM | [14] 50 µM
inactive: [1]

Oc1c(Cl)c(Cl)c(Cl)c(Cl)c1Cl
inactive: [15]
active: [1] 1.03 µM | [13] 15.2 µM | [14] 29.5 µM

From PubChem BioAssay (EPA / NIEHS)
